# Values joined by “and” are separate entries in the source; they are usually repeats but may differ in a detail not shown here. Equal values may be shown once. Records with an inconclusive call do not appear. Where a call stands in place of a potency, no number is given. A number with no mark means an inactive call. Active and inactive are the calls of the source. The call rests on the fitted dose curve; in most records, active means well fitted curve in the direction sought with a large enough effect; inconclusive means small, poorly fitted or top-dose-only effect, or another doubt; inactive means no such curve, though single readings can be large; an effect the other way counts as inactive or inconclusive. Where a SMILES comes first, the peptide text is derived from it. Bridges are numbered along the chain shown (N, C = ends). [ ]: non-standard residue; d: D form. The star is where a group is joined. X1 = CCC(C)C(N)C1=NC(C(=O)*)CS1; dOrn = NCCC[C@@H](N)C(=O)O; 2Abz = Nc1ccccc1C(=O)O
# Legend:
# [1] = tested on: NIH3T3; experiment: Cytotoxic Profiling of Annotated Libraries Using Quantitative High-Throughput Screening (AID 1296008); settings: Five cell lines viability, CellTiter-Glo ATP luminescence, 48-72 h; max response: hits give low values; further: nearly all actives have a fitted effect of over 60% in size
# Method in brief: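 Compounds were pin-transferred onto cells and incubated 48 or 72 hr at 37 degree Celsius, 95% humidity. CellTiter-Glo was added, plates sat 10 min at room temperature, then ATP-coupled luminescence was imaged as the viability read-out.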
# [2] = tested on: HACAT; experiment: qHTS assay to identify novel small-molecules to repurpose for Merkel cell carcinoma treatment (AID 1296009); settings: MCC and control cell lines, CellTiter-Glo viability, 72 h; at 44.8 µM (top of the series) unless noted; further: nearly all actives have a fitted effect of over 60% in size
# Method in brief: (§1)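 Viability readout: ATP luminescence (CellTiter-Glo) after 72 hr drug exposure at 37 degree celsius. Dose-response format was 8 points for NPC and 11 points for MIPE; data normalized to in-plate controls.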
# [3] = tested on: HEK293T; experiment: as above; settings: MCC and control cell lines, CellTiter-Glo viability, 72 h; series mostly up to 44.8 µM
# Method in brief: as §1
# [4] = tested on: C33A; experiment: Primary qHTS to identify gynecologic anti-cancer compounds using libraries of approved drugs and bioactive compounds (AID 1345084); settings: Gynecologic cancer cell panel viability, ATPlite luminescence, 48 h; series mostly up to 57.5 µM; further: nearly all actives have a fitted effect of over 55% in size; further: potency means the concentration at half of the fitted maximal effect
# Method in brief: (§2)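 48 h compound exposure at 37 C, 5% CO2; five-point qHTS. ATPlite luminescence readout of cell ATP.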
# [5] = tested on: CAOV3; experiment: as above; settings: Gynecologic cancer cell panel viability, ATPlite luminescence, 48 h; series mostly up to 57.5 µM
# Method in brief: as §2
# [6] = tested on: CASKI; experiment: as above; settings: Gynecologic cancer cell panel viability, ATPlite luminescence, 48 h; series mostly up to 57.5 µM
# Method in brief: as §2
# [7] = tested on: Es-2; experiment: as above; settings: Gynecologic cancer cell panel viability, ATPlite luminescence, 48 h; series mostly up to 57.5 µM
# Method in brief: as §2
# [8] = tested on: HeLa; experiment: as above; settings: Gynecologic cancer cell panel viability, ATPlite luminescence, 48 h; series mostly up to 57.5 µM
# Method in brief: as §2
# [9] = tested on: Hek293T; experiment: as above; settings: Gynecologic cancer cell panel viability, ATPlite luminescence, 48 h, control line for the selectivity index; series mostly up to 57.5 µM
# Method in brief: as §2
# [10] = tested on: JEG-3; experiment: as above; settings: Gynecologic cancer cell panel viability, ATPlite luminescence, 48 h; series mostly up to 57.5 µM
# Method in brief: as §2
# [11] = tested on: PA-1; experiment: as above; settings: Gynecologic cancer cell panel viability, ATPlite luminescence, 48 h; series mostly up to 57.5 µM
# Method in brief: as §2
# [12] = tested on: OV90; experiment: as above; settings: Gynecologic cancer cell panel viability, ATPlite luminescence, 48 h; series mostly up to 57.5 µM
# Method in brief: as §2
# [13] = tested on: NIH3T3; experiment: qHTS assay to identify novel small-molecules to repurpose for Merkel cell carcinoma treatment (AID 1296009); settings: MCC and control cell lines, CellTiter-Glo viability, 72 h; at 44.8 µM (top of the series) unless noted; further: nearly all actives have a fitted effect of over 60% in size
# Method in brief: as §1
smiles,measurement,setting,value
Cc1cn2c(N)c(Cl)cc(C(=O)NCC3CCN(CC(C)C)CC3)c2n1,outcome,[1],inactive
same,outcome,[2],inactive
same,Potency,[3],inactive
same,Potency,[4],inactive
same,Potency,[5],inactive
same,Potency,[6],inactive
same,Potency,[7],inactive
same,Potency,[8],inactive
same,Potency,[9],inactive
same,Potency,[10],inactive
same,Potency,[11],inactive
C=C1C2(CCC(=O)OC2(C)C)CC(OC(=O)/C(C)=C/C)C2(C)C13OC14C(=O)OC(C)(C(=O)C12C(=O)OC4C)C3OC(C)=O (centres undefined),max response,[1],4.63%
same,outcome,[2],inactive [at 17.4 µM]
same,Potency,[3],inactive
same,Potency,[4],inactive
same,Potency,[5],inactive
same,Potency,[6],inactive
same,Potency,[7],inactive
same,Potency,[8],inactive
same,Potency,[9],inactive
same,Potency,[10],inactive
same,Potency,[12],inactive
same,Potency,[11],inactive
CCC(C)C1NC(=O)C2CCCN2C(=O)C(C(C)C)NC(=O)c2ccccc2NC(=O)C(Cc2ccc(O)cc2)NC(=O)C(C)NC(=O)C(C(C)O)NC1=O (centres undefined) (cyclo([2Abz]VPITAY); configuration not given here),outcome,[1],inactive
same,outcome,[2],inactive [at 17.4 µM]
same,Potency,[3],inactive
same,outcome,[13],inactive [at 17.4 µM]
same,Potency,[4],inactive
same,Potency,[5],inactive
same,Potency,[6],inactive
same,Potency,[7],inactive
same,Potency,[8],inactive
same,Potency,[9],inactive
same,Potency,[10],inactive
same,Potency,[12],inactive
same,Potency,[11],inactive
C=C1C[C@]23C[C@H]1CC[C@H]2[C@]1(C)CCC[C@@]2(CO)C(=O)O[C@H]([C@H]21)[C@@H]3O,max response,[1],2.59%
same,outcome,[2],inactive
same,Potency,[3],inactive
same,Potency,[4],inactive
same,Potency,[5],inactive
same,Potency,[6],inactive
same,Potency,[7],inactive
same,Potency,[8],inactive
same,Potency,[9],inactive
same,Potency,[10],inactive
same,Potency,[12],inactive
same,Potency,[11],inactive
CCC(C)/C=C(C)/C=C/C1=CC2=C(Cl)C(=O)C(C)(OC(C)=O)C(=O)C2=CN1CCCC(=O)O (centres undefined),max response,[1],-0.464%
same,Potency,[3],inactive
same,Potency,[4],inactive
same,Potency,[5],inactive
same,Potency,[6],inactive
same,Potency,[7],inactive
same,Potency,[8],inactive
same,Potency,[9],inactive
same,Potency,[10],inactive
same,Potency,[12],inactive
same,Potency,[11],inactive
CCC(C)C(N)C1=NC(C(=O)N[C@@H](CC(C)C)C(=O)N[C@H](CCC(=O)O)C(=O)N[C@H](C(=O)N[C@H]2CCCCNC(=O)[C@H](CC(N)=O)NC(=O)[C@@H](CC(=O)O)NC(=O)[C@H](Cc3cnc[nH]3)NC(=O)[C@@H](Cc3ccccc3)NC(=O)[C@H]([C@@H](C)CC)NC(=O)[C@@H](CCCN)NC2=O)[C@@H](C)CC)CS1 (some centres undefined) (X1-L[dE]IK[dOrn]I[dF]H[dD]N; lactam 4-C),max response,[1],2.78%
same,outcome,[2],inactive [at 17.4 µM]
same,Potency,[4],inactive
same,Potency,[6],inactive
same,Potency,[7],inactive
same,Potency,[8],inactive
same,Potency,[9],inactive
same,Potency,[10],inactive
same,Potency,[12],inactive
same,Potency,[11],inactive
C/C(=C/CO)CC[C@@H]1[C@@]2(C)CCC[C@](C)(C(=O)O)C2CC[C@@]1(C)O (some centres undefined),max response,[1],-1.08%
same,outcome,[2],inactive
same,Potency,[3],inactive
same,Potency,[4],inactive
same,Potency,[5],inactive
same,Potency,[6],inactive
same,Potency,[7],inactive
same,Potency,[8],inactive
same,Potency,[9],inactive
same,Potency,[10],inactive
same,Potency,[12],inactive
same,Potency,[11],inactive
COC(=O)[C@H](CC1C=NC=N1)NCC12CC3CC(CC(C3)C1)C2 (some centres undefined),outcome,[1],inactive
same,outcome,[2],inactive
same,Potency,[3],inactive
same,outcome,[13],inactive
same,Potency,[4],inactive
same,Potency,[5],inactive
same,Potency,[6],inactive
same,Potency,[7],inactive
same,Potency,[8],inactive
same,Potency,[9],inactive
same,Potency,[10],inactive
same,Potency,[12],inactive
same,Potency,[11],inactive
CC1OC(OC2C(CO)OC(OCC3OC(OC(=O)C45CCC(C)(C)CC4C4=CCC6C7(C)CCC(OC8OC(C(=O)O)C(O)C(OC9OC(CO)C(O)C(O)C9O)C8O)C(C)(C)C7CCC6(C)C4(C)CC5)C(O)C(O)C3O)C(O)C2O)C(O)C(O)C1O (centres undefined),max response,[1],3.49%
same,outcome,[3],inactive [at 9.27 µM]
same,"activity change, negative = cytotoxicity",[4],4.48% [at 6.55 µM]
same,"activity change, negative = cytotoxicity",[5],-1.08% [at 6.55 µM]
same,"activity change, negative = cytotoxicity",[6],0.241% [at 6.55 µM]
same,"activity change, negative = cytotoxicity",[7],5.55% [at 6.55 µM]
same,"activity change, negative = cytotoxicity",[8],-1.58% [at 6.55 µM]
same,"activity change, negative = cytotoxicity",[9],6.6% [at 6.55 µM]
same,"activity change, negative = cytotoxicity",[10],9.3% [at 6.55 µM]
same,"activity change, negative = cytotoxicity",[12],0.685% [at 6.55 µM]
same,"activity change, negative = cytotoxicity",[11],14.3% [at 6.55 µM]
CC1(C)CCCC2(C)C1C(O)C=C(CO)C2(O)C(=O)O (centres undefined),max response,[1],3.08%
same,Potency,[3],inactive
same,Potency,[4],inactive
same,Potency,[5],inactive
same,Potency,[6],inactive
same,Potency,[7],inactive
same,Potency,[8],inactive
same,Potency,[9],inactive
same,Potency,[10],inactive
same,Potency,[12],inactive
same,Potency,[11],inactive
O=C(/C=C/c1ccc(O)cc1)OCC1=C[C@@H](O)[C@@H]2C=CO[C@@H](O[C@@H]3O[C@H](CO)[C@@H](O)[C@H](O)[C@H]3O)[C@H]12,outcome,[1],inactive
same,outcome,[2],inactive [at 17.4 µM]
same,Potency,[3],inactive
same,outcome,[13],inactive [at 17.4 µM]
same,Potency,[4],inactive
same,Potency,[5],inactive
same,Potency,[6],inactive
same,Potency,[7],inactive
same,Potency,[8],inactive
same,Potency,[9],inactive
same,Potency,[10],inactive
same,Potency,[12],inactive
same,Potency,[11],inactive
COC(=O)[C@@]1(O)C=CC[C@@H]2[C@@]3(C)C[C@@H](c4ccoc4)OC(=O)[C@H]3CC[C@]21C,outcome,[1],inactive
same,outcome,[2],inactive
same,Potency,[3],inactive
same,outcome,[13],inactive
same,Potency,[4],inactive
same,Potency,[5],inactive
same,Potency,[6],inactive
same,Potency,[7],inactive
same,Potency,[8],inactive
same,Potency,[9],inactive
same,Potency,[10],inactive
same,Potency,[12],inactive
Nc1c(Br)cc(Br)cc1CNC1CCC(O)CC1 (centres undefined),Potency,[5],inactive
same,Potency,[7],inactive
same,Potency,[8],inactive
same,Potency,[9],inactive
same,Potency,[10],inactive
same,Potency,[12],inactive
same,Potency,[11],inactive
CC(=O)OCCC(C)CCC1C(C)(O)CCC2C(C)(C)CCCC21C (centres undefined),max response,[1],-3.93%
same,Potency,[3],inactive
same,Potency,[4],inactive
same,Potency,[5],inactive
same,Potency,[6],inactive
same,Potency,[7],inactive
same,Potency,[8],inactive
same,Potency,[9],inactive
same,Potency,[10],inactive
same,Potency,[12],inactive
same,Potency,[11],inactive
N#Cc1ccc2[nH]c(O)c(-c3ccc(CN4CCOCC4)cn3)c2c1,max response,[1],-16.6%
same,outcome,[1],inactive
same,Potency,[3],inactive
same,outcome,[13],inactive
same,Potency,[4],inactive
same,Potency,[5],inactive
same,Potency,[6],inactive
same,Potency,[7],inactive
same,Potency,[9],inactive
same,Potency,[10],inactive
same,Potency,[12],inactive
same,Potency,[11],inactive
CO/N=C(/C(=O)N[C@@H]1C(=O)N2C(C(=O)O)=C(CSC(=O)c3ccco3)CS[C@H]12)c1csc(N)n1,max response,[1],0.301% and -3.25%
same,outcome,[2],inactive; activator
same,Potency,[4],inactive
same,Potency,[5],inactive
same,Potency,[6],inactive
same,Potency,[7],inactive
same,Potency,[8],inactive
same,Potency,[9],inactive
same,Potency,[10],inactive
same,Potency,[12],inactive
same,Potency,[11],inactive
C=C(C)[C@H]1C[C@@H](O)C(=C)CC[C@@H](O)C(=C)[C@@H](O)C1,max response,[1],-1.51%
same,outcome,[2],inactive
same,Potency,[3],inactive
same,Potency,[4],inactive
same,Potency,[5],inactive
same,Potency,[6],inactive
same,Potency,[7],inactive
same,Potency,[8],inactive
same,Potency,[9],inactive
same,Potency,[10],inactive
same,Potency,[12],inactive
same,Potency,[11],inactive
CC1CC(=O)C2=C(O1)OC1(C)CCC3C(C)(C)C=CC(=O)C3(C)C1C2 (centres undefined),outcome,[1],inactive
same,outcome,[2],inactive
same,Potency,[3],inactive
same,outcome,[13],inactive
same,Potency,[4],inactive
same,Potency,[5],inactive
same,Potency,[6],inactive
same,Potency,[7],inactive
same,Potency,[8],inactive
same,Potency,[9],inactive
same,Potency,[10],inactive
same,Potency,[12],inactive
same,Potency,[11],inactive
C=CCc1ccc(O[C@@H]2O[C@H](CO)[C@@H](O)[C@H](O)[C@H]2O)c(OC)c1,outcome,[1],inactive
same,outcome,[2],inactive
same,Potency,[3],inactive
same,outcome,[13],inactive
same,Potency,[4],inactive
same,Potency,[6],inactive
same,Potency,[7],inactive
same,Potency,[8],inactive
same,Potency,[9],inactive
same,Potency,[10],inactive
same,Potency,[12],inactive
same,Potency,[11],inactive
NS(=O)(=O)OC[C@@H]1C[C@@H](n2ccc3c(N[C@H]4CCc5ccccc54)ncnc32)C[C@@H]1O,Potency,[6],inactive
same,Potency,[7],3.16 µM (active)
same,Potency,[8],inactive
same,Potency,[9],2.51 µM (active)
same,Potency,[10],inactive
same,Potency,[12],inactive
same,Potency,[11],708 nM (active) and 1 µM (active)
C[C@@H]1C[C@H](O[C@@H]2O[C@H](CO[C@@H]3OC[C@](O)(CO)[C@H]3O)[C@@H](O)[C@H](O)[C@H]2O)CC(C)(C)[C@H]1/C=C/[C@@H](C)O,outcome,[1],inactive
same,outcome,[2],inactive [at 17.4 µM]
same,Potency,[3],inactive
same,outcome,[13],inactive [at 17.4 µM]
same,Potency,[4],inactive
same,Potency,[5],inactive
same,Potency,[6],inactive
same,Potency,[7],inactive
same,Potency,[8],inactive
same,Potency,[9],inactive
same,Potency,[10],inactive
same,Potency,[12],inactive
same,Potency,[11],inactive

# From PubChem BioAssay (NCATS)
